Screening results: PubChem BioAssay, National Center for Advancing Translational Sciences (NCATS)
An excerpt weighted towards active compounds, which were near 0.92% of everything screened.
RXFP1 agonist: qHTS Assay for Agonists of the Relaxin Receptor RXFP1; Potency, µM (doses to about 57.5 µM), without a hit: top-dose activation, usual class: activators; HEK293T-RXFP1 cAMP TR-FRET, 30 min; response scale: percent of porcine relaxin response, buffer zero; AID 2676, 2010; 370,000 tested, 0.3% active; note: potency is the fitted concentration of half-maximal effect; % is set by controls: 0 for no effect and ±100 for the full control effect; nearly all actives have a fitted effect of over 60% in size
Target sequence (Q9HBX9 whole entry, looked up): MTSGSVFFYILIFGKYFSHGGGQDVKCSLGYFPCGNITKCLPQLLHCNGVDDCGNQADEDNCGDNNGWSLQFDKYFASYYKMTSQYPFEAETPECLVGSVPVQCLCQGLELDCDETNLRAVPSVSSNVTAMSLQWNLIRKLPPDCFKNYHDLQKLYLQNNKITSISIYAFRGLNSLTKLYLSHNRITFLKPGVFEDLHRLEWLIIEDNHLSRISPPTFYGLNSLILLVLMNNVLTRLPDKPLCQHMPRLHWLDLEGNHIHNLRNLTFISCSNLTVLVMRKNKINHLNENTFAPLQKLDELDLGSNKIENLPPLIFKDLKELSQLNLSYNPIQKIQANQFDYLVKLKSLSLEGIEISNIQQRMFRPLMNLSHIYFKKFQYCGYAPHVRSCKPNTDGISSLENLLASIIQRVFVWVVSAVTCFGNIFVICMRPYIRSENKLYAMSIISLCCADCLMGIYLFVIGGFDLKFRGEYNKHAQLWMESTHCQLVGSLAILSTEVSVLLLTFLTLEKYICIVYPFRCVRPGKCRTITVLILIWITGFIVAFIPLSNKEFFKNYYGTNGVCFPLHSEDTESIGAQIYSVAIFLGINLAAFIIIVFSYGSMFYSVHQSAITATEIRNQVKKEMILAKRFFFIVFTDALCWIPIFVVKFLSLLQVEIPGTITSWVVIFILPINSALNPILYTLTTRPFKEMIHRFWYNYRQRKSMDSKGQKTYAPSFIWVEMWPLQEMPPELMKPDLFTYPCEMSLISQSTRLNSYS
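HEK293 cells stably expressing RXFP1, treated 30 min at 37C with compounds plus PDE4 inhibitor Ro 20174; cAMP measured by HTRF TR-FRET. Normalized to buffer and 29 nM porcine relaxin; EC50 by Hill fit.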
miR-21 reporter: qHTS Assay for Modulators of miRNAs and/orActivators of miR-21 | AID 2288, 2010 | 340,000 tested, under 10 active | HeLa miR-21 FLuc reporter, luciferase, 48 h | Potency, µM (highest dose often 38.3 µM), without a hit: at the top dose activity change, positive = activation, hits mostly activators;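 note: % of control where 0% means no effect; miR-21 action dims this reporter so a rising signal means less miR-21 action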
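Using DMEM plus 10% FBS, HeLa miR-21-FLuc cells are incubated with test compounds (final up to about 40uM) for 48 hours; firefly luciferase signal is then imaged following reagent-mediated lysis.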
GALK inh: qHTS Assay for Inhibitors of Human Galactokinase (GALK); AID 1868, 2009; Purified GALK, Kinase-Glo residual ATP luminescence; 270,000 tested, 0.007% active; Potency, µM (top dose mostly 57.5 µM), inactives show at the top dose activity change, negative = inhibition, usual class: inhibitors; P51570; note: potency is the fitted concentration of half-maximal effect; % is set by controls: 0 for no effect and ±100 for the full control effect
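GALK at 5 nM final was combined with compound, 35 uM ATP and 100 uM galactose in HEPES pH8.0 with MgCl2 and DTT. The reaction ran one hour at room temperature before luminescent ATP detection.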
RXFP1 antag: qHTS Assay for Antagonists of the Relaxin Receptor RXFP1; Relaxin receptor 1 (Homo sapiens), Q9HBX9; HEK293-RXFP1, relaxin-stimulated cAMP HTRF, 30 min; hits give low values; activity change, negative = inhibition, % at 57.5 µM; 350,000 tested, 0.59% active; AID 1259400, 2018;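 active = activity change of -60% or lower, but not beyond a set lower limit; inconclusive = change between -60% and -40%, or beyond the set limit; inactive = change above -40%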; note: % is set by controls: 0 for no effect and ±100 for the full control effect
PKM2 act: qHTS Assay for Activators of Human Muscle isoform 2 Pyruvate Kinase; Pyruvate kinase PKM (Homo sapiens), P14618; purified PKM2, Kinase-Glo ATP luminescence, activation; response scale: 0% is enzyme alone, no compound; Potency, µM (titrated, usually from 57.5 µM), for inactives: at the top dose activation, usual class: activators; 260,000 tested, 0.34% active; AID 1631, 2009; note: potency is the fitted concentration of half-maximal effect; % is set by controls: 0 for no effect and ±100 for the full control effect; nearly all actives have a fitted effect of over 55% in size
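ATP formation by purified human PK-M2, quantified via coupled luciferase luminescence after 1 h at room temperature with 0.1 mM ADP and 0.5 mM PEP final.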
KinaseGlo FLuc: Counterscreen for Luciferase (Kinase-Glo TM) Inhibition. Luciferin 4-monooxygenase (Photuris pensylvanica), Q27757. Kinase-Glo luciferase, ATP luminescence, 8 min. Potency, µM (highest dose often 38.3 µM), for the others: at the top dose activity change, negative = inhibition, actives largely listed as inhibitors. 200,000 tested, 0.28% active. AID 1379, 2008; note: potency is the fitted concentration of half-maximal effect; % is set by controls: 0 for no effect and ±100 for the full control effect; nearly all actives have a fitted effect of over 60% in size
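Compounds were added to a substrate mix at pH 7.2 (50 mM imidazole, 10 uM ATP, within the enzyme's linear range), followed by Kinase-Glo detection reagent; luminescence was measured after 8 minutes at ambient temperature.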
Active calls of the source: *. Unless noted, calls come from the whole dose curve; as a rule, active = well fitted curve in the direction sought with a large enough effect; inconclusive = small, poorly fitted or top-dose-only effect, or another doubt; inactive = no such curve, though single readings can be large; an effect the other way counts as inactive or inconclusive.

For O=C(/C=C\Nc1ccccc1Br)c1ccc2c(c1)OCO2 the results were RXFP1 agonist 0%, miR-21 reporter 21%, GALK inh 1%, RXFP1 antag -6, PKM2 act -9% and KinaseGlo FLuc 10µM*.
CC1(C)CC(=O)C(C(C2=C(O)CC(C)(C)CC2=O)c2ccc(Br)s2)C(=O)C1 (stereo not drawn) was read as RXFP1 agonist 0%, miR-21 reporter 18%, GALK inh 1%, RXFP1 antag -99*, PKM2 act inconclusive and KinaseGlo FLuc -2%.
Screening Cc1cccc(CS(=O)(=O)c2ncc(Cl)c(C(=O)Nc3c(C)cccc3C)n2)c1 returned RXFP1 agonist 1%, miR-21 reporter inconclusive, GALK inh -3% and RXFP1 antag -96*.
`C/C(=N\NC(=O)c1cccc2ccccc12)c1cccs1` gave RXFP1 agonist 1%, miR-21 reporter -54%, GALK inh -1%, RXFP1 antag -21 and PKM2 act 2%.
For Cc1oc(C(C)(C)C)c(CN2CCOCC2)c1C(=O)O the results were RXFP1 agonist 1%, miR-21 reporter -1%, GALK inh -3%, RXFP1 antag 5, PKM2 act -6% and KinaseGlo FLuc 1%.
For CN1/C(=C/C(=O)c2nc(S(C)(=O)=O)ncc2Cl)C(C)(C)c2ccccc21 the results were RXFP1 agonist 3%, miR-21 reporter inconclusive, GALK inh -4%, RXFP1 antag -69*, PKM2 act 2% and KinaseGlo FLuc -2%.
O=S(=O)(/N=S1/CC=CCN1S(=O)(=O)c1ccccc1)c1ccccc1 (stereo not drawn) was read as RXFP1 agonist -1%, miR-21 reporter 25%, GALK inh 0%, RXFP1 antag -72*, PKM2 act 4% and KinaseGlo FLuc 1%.
CCCCCCCCCCCCCCCCC(C(=O)O)C(O)(CC(=O)O)C(=O)O (stereo not drawn) was read as RXFP1 antag -27.
Screening CCCCNC(=O)CCCn1c(=S)[nH]c2cc3c(cc2c1=O)OCO3 returned RXFP1 agonist 10%, miR-21 reporter -2%, GALK inh -1%, RXFP1 antag inconclusive, PKM2 act 14% and KinaseGlo FLuc 0%.
For COc1ccc(NS(=O)(=O)c2ccc(O)c(NC(=O)c3ccc(S(=O)(=O)N4CCCC4)cc3)c2)cc1 the results were RXFP1 agonist -1%, miR-21 reporter 2%, GALK inh 2%, RXFP1 antag -60* and PKM2 act -1%.
`O=C(N/N=C/c1ccccc1)c1cc(-c2ccc3c(c2)OCO3)n[nH]1` gave RXFP1 agonist 2%, miR-21 reporter -5%, GALK inh -3%, RXFP1 antag -4, PKM2 act 15% and KinaseGlo FLuc -1%.
For Cc1ccc(-n2c(=O)[nH]c3c(C(N)=O)nc(-c4ccc(C)o4)nc32)cc1 the results were RXFP1 agonist 3%, miR-21 reporter -11%, GALK inh 2%, RXFP1 antag -1, PKM2 act 14µM* and KinaseGlo FLuc 12%.
Screening CCC(/C=C1\Sc2ccc(OC)cc2N1CCO)=C\c1sc2ccc(OC)cc2[n+]1CCO returned RXFP1 agonist -10%, miR-21 reporter 23%, GALK inh 9%, RXFP1 antag -16, PKM2 act -55% and KinaseGlo FLuc 10µM*.
For CCOC(=O)c1ccc(NC(=O)CSc2nc(C)cc(=O)[nH]2)cc1 the results were RXFP1 agonist 0%, miR-21 reporter -4%, GALK inh -1%, RXFP1 antag 2, PKM2 act 0% and KinaseGlo FLuc -5%.
Screening CCOC(=O)c1c(-c2cccs2)csc1NC(C)=O returned RXFP1 agonist 2%, miR-21 reporter -13%, GALK inh 0%, RXFP1 antag -8, PKM2 act 25% and KinaseGlo FLuc 2%.
Cc1cc(OCCOCC[N+](C)(C)Cc2ccccc2)ccc1C(C)(C)CC(C)(C)C was read as RXFP1 antag -29.
O=C(C(Br)=Cc1ccccc1)c1ccccc1 was read as RXFP1 antag -91*.
CNC(=O)c1nnsc1S(=O)(=O)c1ccc(Cl)cc1 was read as RXFP1 agonist -3%, miR-21 reporter inconclusive, GALK inh 15%, RXFP1 antag -83* and KinaseGlo FLuc -3%.
For Cc1ccc(C)c(N2CCN(C(=O)C3CCCN(c4ncnc5c4nc4n5CCCCC4)C3)CC2)c1 (stereo not drawn) the results were RXFP1 agonist 3%, miR-21 reporter 27%, GALK inh 0% and RXFP1 antag -83*.
Screening O=S(=O)(Nc1ccccc1)c1ccc(-c2csnn2)cc1 returned RXFP1 agonist 1%, miR-21 reporter 7%, GALK inh 1%, RXFP1 antag -3 and PKM2 act 14µM*.
Screening CCc1ccc(NC(=O)Cn2ncc3c4ccccc4n(C)c3c2=O)cc1 returned RXFP1 agonist 0%, miR-21 reporter 7%, GALK inh -4%, RXFP1 antag 2 and PKM2 act 1%.
Screening CCn1c(SCC(=O)Nc2nc3ccc(OC)cc3s2)nc2c1c(=O)n(C)c(=O)n2C returned RXFP1 agonist 0%, miR-21 reporter -4%, GALK inh 3%, RXFP1 antag 18, PKM2 act 17% and KinaseGlo FLuc -3%.
For CCOc1ccc(NC(=O)Nc2ccccc2SC)cc1 the results were RXFP1 agonist 1%, miR-21 reporter -53%, GALK inh 5%, RXFP1 antag -5, PKM2 act -27% and KinaseGlo FLuc 11µM*.
`O=C(COC(=O)CNS(=O)(=O)c1ccc(Br)cc1Cl)NC1CCCC1` gave RXFP1 agonist 1% and RXFP1 antag -93*.
Screening C/C(=N/NC(N)=S)c1cc2ccc(O)cc2oc1=O returned RXFP1 agonist -2%, miR-21 reporter 9%, GALK inh 3%, RXFP1 antag -5 and PKM2 act 1%.
For C(=N\Nc1nc(Nc2ccccc2)nc(Nc2ccccc2)n1)/c1ccncc1 the results were RXFP1 agonist -1%, miR-21 reporter -1%, GALK inh -2%, RXFP1 antag -61*, PKM2 act -9% and KinaseGlo FLuc -2%.
C[C@H]1COc2c(N3CCN(C)CC3)c(F)cc3c(=O)c(C(=O)NCc4ccco4)cn1c23 was read as KinaseGlo FLuc 0%.
